The list is not random: actives were taken first. Their share in the collection is about 3.3%.
ERa SRC1 pot = enhances coactivator binding to human estrogen receptor alpha | AID 639 | 86,000 compounds, 1.3% hits | P03372 | TR-FRET ERalpha-LBD/SRC-Cy5 coactivator binding, 2 h; 100 = basal binding, no effect | coactivator binding (% of control), % at 25.6 µM; in the data active = activity above about 200%;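 also: binding measured in presence of low estradiol as agonist stimulus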
ERa coact inh = blocks coactivator binding to human estrogen receptor alpha. inhibition, % at 25.6 µM. TR-FRET ER-alpha LBD / SRC-1 peptide, estradiol-bound. 86,000 compounds, 1.7% hits. P03372. AID 629; in the data active = inhibition above about 50%
ERb coact inh = ER-beta (human) coactivator binding inhibition; Q92731; TR-FRET ER-beta LBD / SRC1-Cy5 peptide binding; receptor agonist-loaded with 1 µM estradiol; inhibition, % at 25.6 µM; 86,000 compounds, 1.3% hits; AID 633;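 active = compounds whose percent inhibition of the receptor-coactivator binding signal exceeds about 50% in the single-dose screen, limit read from the data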
Smad3 FoxH1 inh = Smad3 (human) transcription factor binding inhibition | 88,000 compounds, 0.29% hits | TR-FRET Smad3/Dy647-FoxH1 peptide binding, europium anti-His | AID 630 | inhibition, % at 25 µM;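 active = compounds that reduce the energy-transfer binding signal between the protein and its labelled peptide by more than half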
Target sequence (P84022 whole entry, looked up): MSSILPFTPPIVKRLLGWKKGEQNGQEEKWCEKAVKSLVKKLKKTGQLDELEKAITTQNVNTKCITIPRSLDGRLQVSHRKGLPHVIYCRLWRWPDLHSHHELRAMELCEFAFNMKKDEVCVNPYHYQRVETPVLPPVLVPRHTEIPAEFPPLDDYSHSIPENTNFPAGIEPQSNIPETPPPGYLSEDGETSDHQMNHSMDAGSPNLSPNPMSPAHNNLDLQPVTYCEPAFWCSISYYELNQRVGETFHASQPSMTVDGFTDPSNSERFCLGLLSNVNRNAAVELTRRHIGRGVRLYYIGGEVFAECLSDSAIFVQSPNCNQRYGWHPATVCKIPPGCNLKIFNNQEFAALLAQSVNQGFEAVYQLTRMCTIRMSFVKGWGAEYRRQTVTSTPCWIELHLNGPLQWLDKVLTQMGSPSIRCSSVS
FAK inh = inhibitors of human focal adhesion kinase. inhibition, %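 (tested at 7 µM)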. 97,000 compounds, 0.84% hits. biochemical FAK kinase activity assay
FAK inh confirm = FAK (human) inhibition confirmed. inhibition, % at 7 µM. FAK kinase biochemical inhibition assay. 750 compounds, 28% hits. shares compounds with FAK inh. AID 794
A number is an active result; i = inactive; nt = not tested or not shown; [ ] = dose if it differs, or a comment. Rule as the data show it, unless noted: active = inhibition above about 19%; inactive = the rest.

SMILES	ERa SRC1 pot	ERa coact inh	ERb coact inh	Smad3 FoxH1 inh	FAK inh	FAK inh confirm
Cc1ccc(NC(=O)COc2ccc(/C=N/NC(=O)CSCc3ccccc3)cc2)cc1	nt	nt	nt	nt	20.2	i
O=C(Nc1ccccc1)ON=C1c2ccccc2-c2ccccc21	nt	nt	nt	nt	41.0	i
CCOC(=O)c1cnc2ccc(C)cc2c1Nc1ccc(N2CCOCC2)cc1	nt	nt	nt	nt	51.4	22.2
CCOc1ccc(C2N(c3ccc(F)cc3)C(=O)C3CCCN32)cc1OC (stereo not given)	i	i	i	i	i	nt
C[C@@H]1CCCC(CC(=O)O)(CC(=O)O)C1	nt	nt	nt	i	nt	nt
O=C(O)CCC(=O)c1ccc2sc3ccccc3c2c1	nt	nt	nt	i	nt	nt
O=C(O)Cc1cccnc1	nt	nt	nt	i	nt	nt
CC(C)c1cc(C(N)=O)c(NC(=O)C2CCC2)s1	i	i	i	i	24.0	i
O=C(Nc1ccccc1Cl)ON=C1c2ccccc2-c2ccccc21	nt	nt	nt	nt	34.9	i
O=C(Nc1ccc(Cl)cc1)c1ccncc1	i	i	i	i	i	nt
CN(Cc1ccccc1)c1ncnc2ccc(Br)cc12	i	i	i	i	39.0	i
Cc1ccc2c(c1)c1c3n2CCN(C(=O)C2CC2)C3CCC1 (stereo not given)	i	i	i	i	i	nt
Cc1ccccc1OCC(=O)NNC(=O)c1ccc(-c2ccccc2)cc1	nt	nt	nt	nt	20.4	i
COc1ccc(-c2nnc(SC(C)C(=O)Nc3nccs3)n2-c2ccccc2)cc1OC (stereo not given)	i	i	i	i	49.2	i
COc1ccc2c(=O)cc(-c3ccncc3)oc2c1OC	nt	nt	nt	i	nt	nt
O=c1c[n+](CC[n+]2cc(=O)o[nH]2)[nH]o1	nt	nt	nt	i	nt	nt
CC(C)N(C(=O)CSc1nc2ccccc2n1Cc1ccc(F)cc1)C(C)C	i	i	i	i	i	nt
CCOC(=O)CC1=C(C(=O)OCC)C(c2ccc(C)o2)C(C#N)=C(N)O1 (stereo not given)	i	i	i	i	i	nt
O=C(O)CCN1C(=O)c2ccccc2C1=O	i	i	i	i	i	nt
COCCN=C1Sc2nc3ccc(C)cc3cc2CN1Cc1ccco1	nt	nt	nt	nt	i	nt
COc1ccccc1NC(=O)Cn1nnc(-c2ccccc2NC(=O)c2cccs2)n1	338.9[fluorescence artefact?]	i	i	i	20.9	i
CCOC(=O)c1[nH]c(C)c(C(=O)Nc2cc(OC)ccc2OC)c1C	i	i	i	i	i	nt
O=C(O)CSSCC(=O)O	nt	nt	nt	i	nt	nt
Cc1ccc(SCN2CCCCC2)cc1 (tested in a mixture with another compound)	nt	nt	nt	i	nt	nt
Cc1ccc(C(=O)NNC(=O)CSc2nnc3c(n2)[nH]c2ccc(F)cc23)cc1	nt	nt	nt	nt	69.2	38.8
SMILES	ERa SRC1 pot	ERa coact inh	ERb coact inh	Smad3 FoxH1 inh	FAK inh	FAK inh confirm
COCCN(Cc1ccccc1)P(=O)(O)c1ccccc1OCC(=O)O	262.1[fluorescence artefact?]	i	i	i	62.1	51.6
Cc1oc2c(c1C(=O)c1ccccc1)C(=O)C(=O)c1ccccc1-2	i	i	i	i	30.1	21.7
CC(C)C(=O)Nc1ccc(C(=O)NNC(=O)c2ccco2)cc1	nt	nt	nt	nt	i	nt
Cc1cc(=S)[nH]c2ccccc12	i	i	i	i	i	nt
CCOc1ccc2[nH]c(=O)c(CN(Cc3ccc(C)cc3)C(=O)N3CCCC3)cc2c1	i	i	i	i	i	nt
O=C(O)c1ccccc1-c1ccccc1C(=O)Nc1ccc2c(c1)Cc1cc(F)ccc1-2	nt	nt	nt	i	nt	nt
Cc1cn([C@@H]2C[C@H](O)[C@@H](COC(N)=O)O2)c(=O)[nH]c1=O	nt	nt	nt	i	nt	nt
O=C(c1cccc(S(=O)(=O)N2CCCC2)c1)N1CCN(c2ccccc2F)CC1	i	i	i	i	34.9	i
O=C1c2ccccc2C2NC(=O)C3(CCCCC3)N12 (stereo not given)	i	i	i	i	nt	nt
Cc1ccc(SCc2ccc(C(=O)NCc3ccncc3)cc2)cc1	nt	nt	nt	nt	43.3	i
O=C(CCNS(=O)(=O)c1cccs1)Nc1nccs1	i	i	i	i	83.2	i
CCOC(=O)c1ccc(NC2=CC(=O)C(=O)c3ccccc32)cc1	i	i	i	77.5	35.7	34.7
O=C(O)c1ccc(OCc2ccccc2)c(Cl)c1	nt	nt	nt	i	nt	nt
NC[C@@H](O)CSCc1ccc(Cl)cc1	nt	nt	nt	i	nt	nt
CCN1C(=O)C(O)(CC(=O)c2ccc3c(c2)OCCO3)c2ccccc21 (stereo not given)	i	i	i	i	i	nt
C=CCn1c(NC(=O)c2ccccc2Cl)c(C#N)c2nc3ccccc3nc21	i	i	i	i	20.0	i
O=C1C(=O)c2c(C(=O)c3ccccc3)coc2-c2ccccc21	i	i	i	i	31.9	20.2
O=C1CCCC2=C1C(c1ccc(Cl)cc1)C1C(=O)c3ccccc3C1=N2 (stereo not given)	nt	nt	nt	nt	23.2	i
O=C(Nc1ccc(F)cc1)Nc1nnc(-c2ccncc2)s1	nt	nt	nt	nt	29.8	i
Cc1ccc(-c2nnc(SCC(=O)Nc3ccc4c(c3)oc3ccccc34)n2C)c(Cl)c1	i	i	i	i	i	nt
CCOCCCNS(=O)(=O)c1ccc(NC(=O)N2c3ccccc3Sc3ccccc32)cc1	nt	nt	nt	nt	i	nt
CCOc1cc(CNc2ccc(O)cc2)ccc1OCc1ccc(Cl)cc1Cl	nt	nt	nt	nt	31.6	i
O=C(NC1(O)C(=O)c2ccccc2C1=O)c1ccccc1	nt	nt	nt	nt	21.8	i
Cc1ccsc1C=Nc1ccc(O)cc1	i	i	75.7[fluorescence artefact?]	i	50.4	i
Oc1ccc(NCc2ccccc2OCc2ccccc2F)cc1	nt	nt	nt	nt	35.3	i
SMILES	ERa SRC1 pot	ERa coact inh	ERb coact inh	Smad3 FoxH1 inh	FAK inh	FAK inh confirm
Nc1c(S(N)(=O)=O)cc(S(N)(=O)=O)cc1S(N)(=O)=O	nt	nt	nt	i	nt	nt
CCN1C(=O)c2cccc3c(S(=O)(=O)NCc4ccco4)ccc1c23	i	i	i	i	20.6	i
Nc1nnc2c(n1)CCCC2	i	i	i	i	20.7	i
CC(=O)CSc1nc(C(F)(F)F)cc(=O)n1-c1ccccc1	nt	nt	nt	nt	56.2	i
CN(CCC(=O)O)S(=O)(=O)c1ccccc1	nt	nt	nt	i	nt	nt
NCC(=O)N[C@H](CO)C(=O)O	nt	nt	nt	i	nt	nt
O=C(NCCc1c[nH]c2ccccc12)C1CCN(c2nnc(N3CCCC3=O)s2)CC1	i	i	i	i	36.0	31.1
O=C(O)[C@@H](c1ccccc1)[C@@H](C(=O)O)c1ccccc1	nt	nt	nt	i	nt	nt
CSc1ccc2[nH]c(=O)cc(C)c2c1	i	i	i	i	i	nt
c1ccc2c(c1)nc(N1CCOCC1)c1c3ccccc3[nH]c21	i	i	i	i	31.1	i
Cn1c(C(=O)N2CCN(C(=O)c3ccco3)CC2)cc2c(=O)n(C)c3ccccc3c21	i	i	i	i	18.8	i
O=C(O)CCCCn1ccc(=O)[nH]c1=O	nt	nt	nt	i	nt	nt
O=C(Nc1ccc(Cl)c(Cl)c1)N1CCSC1c1ccco1 (stereo not given)	i	i	i	i	25.9	i
COC(=O)c1cc2c(=O)n3cccc(C)c3nc2n(Cc2cccnc2)c1=N	i	i	i	i	nt	nt
CCOC(=O)c1cnc2ccc(C)cc2c1Sc1ccccc1	nt	nt	nt	nt	22.1	i
